PubChem BioAssay (NCI)
About 79,000 compounds went through this panel and 15% of them were active in at least one assay; those are over-represented in the sample as a whole. Activity calls are given as the source filed them. No stated cut-off is given here; in the data, active means growth inhibition above about 70%; inactive means the rest.

Tests used:
[1] = NCI Yeast Anticancer Drug Screen. Data for the rad52 strain (AID 147);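 further: 0% = growth of vehicle-treated control cultures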; conditions: S. cerevisiae rad52 mutant growth inhibition, active compounds read high
Procedure, shortened: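 Here a repair-compromised yeast strain receives each compound; its growth is then quantified and normalised to vehicle-only controls.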

[2] = NCI Yeast Anticancer Drug Screen. Data for the rad50EPP+ strain (AID 151);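 further: 0% = growth of vehicle-treated control cultures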; conditions: S. cerevisiae rad50 mutant strain, active compounds read high
Procedure, shortened: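 Read-out is yeast growth inhibition relative to vehicle; cells used were the rad50EPP+ strain.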

[3] = NCI Yeast Anticancer Drug Screen. Data for the mgt1 strain (AID 153); conditions: S. cerevisiae mgt1 mutant growth inhibition, active compounds read high
Procedure, shortened: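 Measured: inhibition of mgt1 yeast growth by compound, normalized to vehicle-treated cultures.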

[4] = NCI Yeast Anticancer Drug Screen. Data for the rad50 strain (AID 155);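 further: 0% = growth of vehicle-only cultures of the same strain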; conditions: S. cerevisiae rad50 strain growth inhibition, active compounds read high
Procedure, shortened: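 Cells are treated with compound, grown, and their growth is then scored against vehicle-only cultures of the same repair-deficient yeast strain.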

[5] = NCI Yeast Anticancer Drug Screen. Data for the mec2-1 strain (AID 157); conditions: S. cerevisiae mec2-1 strain, active compounds read high
Procedure, shortened: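 Using mec2-1 yeast: add compound, measure growth, express inhibition versus vehicle-treated cultures.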

[6] = NCI Yeast Anticancer Drug Screen. Data for the rad14 strain (AID 159);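 further: 0% = growth of vehicle-treated control cultures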; conditions: S. cerevisiae rad14 strain growth inhibition, active compounds read high
Procedure, shortened: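 Readout: yeast growth inhibition, referenced to vehicle-only cultures. Strain bears a defined alteration in DNA damage repair.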

[7] = NCI Yeast Anticancer Drug Screen. Data for the sgs1 mgt1 strain (AID 161);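 further: 0% = growth of cultures given vehicle only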; conditions: S. cerevisiae sgs1 mgt1 strain, active compounds read high
Procedure, shortened: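 Yeast cells carrying a defined DNA-repair defect were exposed to test compounds. Growth inhibition was measured relative to vehicle-treated controls.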

[8] = NCI Yeast Anticancer Drug Screen. Data for the CLN2oe strain (AID 163);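 further: 0% = growth of vehicle-only control cultures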; conditions: S. cerevisiae CLN2oe strain, active compounds read high
Procedure, shortened: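 Whole-cell yeast growth assay. A strain engineered for altered cell-cycle control received compound, and inhibition relative to vehicle-treated cultures was recorded.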

[9] = NCI Yeast Anticancer Drug Screen. Data for the cln2 rad14 strain (AID 165);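 further: 0% = growth equal to vehicle treated cultures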; conditions: S. cerevisiae cln2 rad14 strain, active compounds read high
Procedure, shortened: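 Yeast strain cln2 rad14, bearing defects in cell cycle control and DNA repair, serves as the test system; values reflect growth inhibition compared with vehicle.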

[10] = NCI Yeast Anticancer Drug Screen. Data for the bub3 strain (AID 167); conditions: S. cerevisiae bub3 mutant strain, active compounds read high
Procedure, shortened: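 Part of a panel of yeast mutants defective in DNA damage repair or cell cycle regulation. Each strain is grown with compound, and inhibition is calculated relative to solvent-treated cultures.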

[11] = NCI Yeast Anticancer Drug Screen. Data for the wt2 strain (AID 169);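 further: 0% = growth of vehicle-treated yeast cultures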; conditions: S. cerevisiae wt2 strain growth inhibition, active compounds read high
Procedure, shortened: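 Treated yeast vs. vehicle-treated yeast: growth inhibition determined.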

[12] = NCI Yeast Anticancer Drug Screen. Data for the mlh1 strain (AID 171);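 further: 0% = growth of vehicle-treated control cultures of the same strain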; conditions: S. cerevisiae mlh1 strain growth inhibition, active compounds read high
Procedure, shortened: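 A yeast strain with a defined genetic lesion serves as the test organism. Cultures receive compound or vehicle, and growth is measured.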

[13] = NCI Yeast Anticancer Drug Screen. Data for the sgs1 strain (AID 173);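 further: 0% = growth of vehicle-only control cultures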; conditions: S. cerevisiae sgs1 mutant, active compounds read high
Procedure, shortened: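 A genetically defined yeast mutant is incubated with the test compound, and its growth is compared to that of the same strain given vehicle.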

[14] = NCI Yeast Anticancer Drug Screen. Data for the mlh1 rad18 strain (AID 175); conditions: S. cerevisiae mlh1 rad18 strain growth inhibition, active compounds read high
Procedure, shortened: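 Steps: expose repair-defective yeast to compound; measure growth; express inhibition against vehicle-treated controls.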

[15] = NCI Yeast Anticancer Drug Screen. Data for the rad18 strain (AID 177); conditions: S. cerevisiae rad18 mutant growth inhibition, active compounds read high
Procedure, shortened: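 Measured value is growth inhibition of a yeast strain bearing a DNA repair alteration, referenced to vehicle-treated cells.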

[16] = NCI Yeast Anticancer Drug Screen. Data for the wt1 strain (AID 149);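 further: 0% = growth of vehicle-treated wt1 cultures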; conditions: S. cerevisiae wt1 strain (SPY 50644) growth inhibition, active compounds read high
Procedure, shortened: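 The wt1 strain was treated with compounds, and growth was compared with vehicle-treated cultures to give inhibition.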

[17] = at 5.0 µM (retest, dose inferred, filed as 0.5)
[18] = at 50.0 µM (retest, dose inferred, filed as 5.0)

Measured: growth inhibition

O=C(Nc1cccs1)c1ccccc1
active: [3]; at 100.0 µM 88% | [4]; [18] 82% | [4]; at 50.0 µM 94.8% | [4]; at 100.0 µM 92% | [6]; at 100.0 µM 80% | [12]; at 100.0 µM 86% | [13]; at 100.0 µM 86% | [14]; [18] 80% | [14]; at 50.0 µM 94.6% | [15]; at 100.0 µM 94%
inactive: [1]; at 1.2 µM -5% | [1]; at 3.7 µM -3% | [1]; at 11.0 µM -5% | [1]; at 33.0 µM 3% | [1]; at 100.0 µM 67% | [2]; at 1.2 µM -1% | [2]; at 3.7 µM 7% | [2]; at 11.0 µM 10% | [2]; at 33.0 µM 18% | [2]; at 100.0 µM 38% | [3]; at 1.2 µM -1% | [3]; at 3.7 µM -4% | [3]; at 11.0 µM -4% | [3]; at 33.0 µM 5% | [4]; at 1.2 µM -4% | [4]; at 3.7 µM -8% | [4]; [17] -155% | [4]; at 11.0 µM 10% | [4]; at 33.0 µM 42% | [5]; at 1.2 µM -1% | [5]; at 3.7 µM -1% | [5]; [17] -52% | [5]; at 11.0 µM -4% | [5]; at 33.0 µM 3% | [5]; [18] -42% | [5]; at 50.0 µM 30.1% | [5]; at 100.0 µM 51% | [6]; at 1.2 µM 0% | [6]; at 3.7 µM -3% | [6]; at 11.0 µM 0% | [6]; at 33.0 µM 23% | [7]; [17] -67% | [7]; [18] 66% | [7]; at 50.0 µM 65.8% | [8]; at 1.2 µM 0% | [8]; at 3.7 µM -1% | [8]; at 11.0 µM -1% | [8]; at 33.0 µM -1% | [8]; at 100.0 µM 53% | [9]; [17] -65% | [9]; [18] -62% | [9]; at 50.0 µM -0.2% | [10]; at 1.2 µM -12% | [10]; at 3.7 µM -9% | [10]; [17] -68% | [10]; at 11.0 µM -3% | [10]; at 33.0 µM -7% | [10]; [18] 8% | [10]; at 50.0 µM 13.8% | [10]; at 100.0 µM 64% | [11]; at 1.2 µM -1% | [11]; at 3.7 µM -1% | [11]; at 11.0 µM -2% | [11]; at 33.0 µM -2% | [11]; at 100.0 µM 67% | [12]; at 1.2 µM 6% | [12]; at 3.7 µM -5% | [12]; at 11.0 µM -5% | [12]; at 33.0 µM 2% | [13]; at 1.2 µM 0% | [13]; at 3.7 µM -1% | [13]; at 11.0 µM -1% | [13]; at 33.0 µM 3% | [14]; [17] -125% | [15]; at 1.2 µM -6% | [15]; at 3.7 µM -2% | [15]; at 11.0 µM 1% | [15]; at 33.0 µM 4%

CCOc1ccc(N)c(S)c1
active: [1]; at 33.0 µM 79% | [1]; at 100.0 µM 97% | [16]; at 100.0 µM 97% | [3]; at 33.0 µM 71% | [3]; at 100.0 µM 98% | [4]; at 33.0 µM 88% | [4]; [18] 98% | [4]; at 50.0 µM 93.6% | [4]; at 100.0 µM 97% | [5]; [18] 96% | [5]; at 50.0 µM 91.3% | [5]; at 100.0 µM 98% | [6]; at 100.0 µM 98% | [7]; [18] 97% | [7]; at 50.0 µM 98.2% | [9]; [18] 98% | [9]; at 50.0 µM 97% | [10]; at 33.0 µM 97% | [10]; at 50.0 µM 98% | [10]; at 100.0 µM 96% | [11]; at 33.0 µM 86% | [11]; at 100.0 µM 97% | [12]; at 33.0 µM 82% | [12]; at 100.0 µM 98% | [13]; at 33.0 µM 97% | [13]; at 100.0 µM 96% | [14]; [18] 98% | [14]; at 50.0 µM 92% | [15]; at 33.0 µM 85% | [15]; at 100.0 µM 95%
inactive: [1]; at 1.2 µM 1% | [1]; at 3.7 µM 3% | [1]; at 11.0 µM 10% | [16]; at 1.2 µM 0% | [16]; at 3.7 µM 4% | [16]; at 11.0 µM 7% | [16]; at 33.0 µM 38% | [3]; at 1.2 µM 0% | [3]; at 3.7 µM -1% | [3]; at 11.0 µM 6% | [4]; at 1.2 µM 1% | [4]; at 3.7 µM -45% | [4]; [17] 0% | [4]; at 11.0 µM 34% | [5]; at 1.2 µM 0% | [5]; at 3.7 µM 4% | [5]; [17] -1% | [5]; at 11.0 µM 17% | [5]; at 33.0 µM 68% | [6]; at 1.2 µM -2% | [6]; at 3.7 µM -7% | [6]; at 11.0 µM 1% | [6]; at 33.0 µM 54% | [7]; [17] 9% | [9]; [17] 9% | [10]; at 1.2 µM 0% | [10]; at 3.7 µM 4% | [10]; [17] 1% | [10]; at 11.0 µM 23% | [10]; [18] 27% | [11]; at 1.2 µM -1% | [11]; at 3.7 µM 8% | [11]; at 11.0 µM 3% | [12]; at 1.2 µM 0% | [12]; at 3.7 µM 3% | [12]; at 11.0 µM 10% | [13]; at 1.2 µM -3% | [13]; at 3.7 µM 0% | [13]; at 11.0 µM 18% | [14]; [17] 2% | [15]; at 1.2 µM 1% | [15]; at 3.7 µM 0% | [15]; at 11.0 µM 9%

CC(C)(Br)C(=O)/C=C/c1ccccc1
inactive: [1]; at 1.2 µM 8% | [1]; at 3.7 µM 21% | [1]; at 11.0 µM 47% | [2]; at 1.2 µM 21% | [2]; at 3.7 µM 51% | [3]; at 1.2 µM -2% | [3]; at 3.7 µM -1% | [3]; at 11.0 µM 4% | [3]; at 33.0 µM 7% | [3]; at 100.0 µM 15% | [4]; at 1.2 µM 6% | [4]; at 3.7 µM 11% | [4]; [17] 15% | [4]; at 11.0 µM 26% | [4]; at 33.0 µM 34% | [4]; at 100.0 µM 60% | [5]; at 1.2 µM 5% | [5]; at 3.7 µM 7% | [5]; [17] -14% | [5]; at 11.0 µM 17% | [5]; at 33.0 µM 28% | [5]; at 100.0 µM 48% | [6]; at 1.2 µM 6% | [6]; at 3.7 µM 14% | [6]; at 11.0 µM 27% | [6]; at 33.0 µM 59% | [7]; [17] 68% | [9]; [17] 3% | [10]; at 1.2 µM -3% | [10]; at 3.7 µM -7% | [10]; [17] -16% | [10]; at 11.0 µM -7% | [10]; at 33.0 µM -2% | [10]; [18] 63% | [10]; at 50.0 µM 22.1% | [10]; at 100.0 µM 7% | [11]; at 1.2 µM 0% | [11]; at 3.7 µM 3% | [11]; at 11.0 µM 6% | [11]; at 33.0 µM 10% | [11]; at 100.0 µM 18% | [12]; at 1.2 µM 0% | [12]; at 3.7 µM 4% | [12]; at 11.0 µM 10% | [12]; at 33.0 µM 15% | [12]; at 100.0 µM 27% | [13]; at 1.2 µM 24% | [13]; at 3.7 µM 50% | [13]; at 11.0 µM 66%
active: [1]; at 33.0 µM 73% | [1]; at 100.0 µM 91% | [2]; at 11.0 µM 76% | [2]; at 33.0 µM 88% | [2]; at 100.0 µM 95% | [4]; [18] 93% | [4]; at 50.0 µM 88.3% | [5]; [18] 89% | [5]; at 50.0 µM 95.7% | [6]; at 100.0 µM 97% | [7]; [18] 92% | [7]; at 50.0 µM 91.3% | [9]; [18] 87% | [9]; at 50.0 µM 97.2% | [13]; at 33.0 µM 70% | [13]; at 100.0 µM 80% | [14]; [17] 74% | [14]; [18] 95% | [14]; at 50.0 µM 71.9% | [15]; at 1.2 µM 94% | [15]; at 3.7 µM 95% | [15]; at 11.0 µM 96% | [15]; at 33.0 µM 96% | [15]; at 100.0 µM 97%
